Bioassay records: PubChem BioAssay, several laboratories
GASC-1 inh: inhibitors of human GASC-1 (JMJD2C) demethylase; Q9H3R0; GST-JMJD2C(1-420) H3K9me3 demethylation, DELFIA europium; inhibition, % at 2.35 µM; 330,000 compounds, 0.069% hits; AID 2099;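 active means more than half of a compound's replicate wells show inhibition beyond 50%, single wells judged on their own value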;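 further: signal counts dimethyl H3K9 product captured on neutravidin plate; 0% = median of DMSO wells and 100% = 0.3 times that DMSO median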
ABCB6 inh 2: human ABCB6 transporter inhibition. fluorescence ratio to DMSO, % at 10 µM. AID 602162. K562-ABCB6 porphyrin accumulation, flow cytometry, 1 h; active compounds read low. 360,000 compounds, 0.19% hits;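 active means fluorescence ratio to DMSO below 75%, the collection mean minus 3 SD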;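 further: signal is porphyrin accumulated inside mitochondria; 100% equals median channel fluorescence of DMSO control wells; lower ratio means ABCB6 inhibition with less porphyrin fluorescence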
Target sequence (Q9NP58 whole entry, looked up): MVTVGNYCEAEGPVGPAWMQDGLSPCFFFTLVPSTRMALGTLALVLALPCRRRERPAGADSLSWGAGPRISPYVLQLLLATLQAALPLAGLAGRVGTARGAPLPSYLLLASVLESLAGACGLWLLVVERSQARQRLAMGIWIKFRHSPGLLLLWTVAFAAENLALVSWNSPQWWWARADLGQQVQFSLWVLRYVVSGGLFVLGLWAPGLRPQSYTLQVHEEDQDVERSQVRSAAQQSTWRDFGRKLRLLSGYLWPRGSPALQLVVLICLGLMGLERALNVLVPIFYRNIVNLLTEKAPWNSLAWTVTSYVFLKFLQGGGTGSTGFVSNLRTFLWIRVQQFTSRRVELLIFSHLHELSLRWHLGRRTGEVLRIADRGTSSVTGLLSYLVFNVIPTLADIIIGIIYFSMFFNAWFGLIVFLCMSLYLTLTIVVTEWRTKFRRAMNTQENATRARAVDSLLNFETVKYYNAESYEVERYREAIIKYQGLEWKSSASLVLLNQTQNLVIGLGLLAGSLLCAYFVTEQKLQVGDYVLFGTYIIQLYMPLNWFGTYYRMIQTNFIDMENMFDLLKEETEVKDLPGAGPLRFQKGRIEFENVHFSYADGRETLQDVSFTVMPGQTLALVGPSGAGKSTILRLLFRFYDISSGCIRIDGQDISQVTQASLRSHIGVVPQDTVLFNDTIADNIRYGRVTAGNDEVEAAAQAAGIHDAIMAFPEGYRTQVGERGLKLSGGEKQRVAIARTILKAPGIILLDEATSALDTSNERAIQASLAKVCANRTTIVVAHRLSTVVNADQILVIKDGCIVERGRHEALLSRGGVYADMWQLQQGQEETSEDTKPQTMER
VLA-4 inh: inhibition in a human VLA-4 binding assay | VLA-4 expressing cells, ligand binding flow cytometry | inhibition, % (about 7 µM as worked out from the volumes in the protocol) | 330,000 compounds, 0.2% hits; in the data active means inhibition above about 50%
PolyA inh: yeast polyadenylation inhibition | 300,000 compounds, 0.02% hits | S. cerevisiae SKY197-pL101 polyadenylation reporter, beta-gal luminescence; efflux-impaired pdr1/pdr3 knockout yeast; score 100 = 6 SD above DMSO | activity score, % at 12 µM;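 active means lowest replicate activity score at least 50, where 100 means six control SD above control mean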;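 further: yeast exposed to compound for 9 h at 30 °C; higher score means more reporter readthrough which indicates perturbed polyadenylation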
ABCB6 inh CP1: blocks the human ABCB6 transporter; AID 602430; shares compounds with ABCB6 inh 2; 700 tested, under 10 active; K562-ABCB6 porphyrin accumulation, flow cytometry, 1 h; active compounds read low; ratio response (% of DMSO), % at 10 µM;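 active means repeat-averaged ratio response below 75% of DMSO, the collection mean minus 3 SD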;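 further: median porphyrin fluorescence at 575 nm with 488 nm excitation from mitochondria; lower ratio means less porphyrin signal so ABCB6 inhibition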
The depositor's hits bear a star. Sampled rows, rich in hits. Any-hit rate of the full collection: about 0.44%.

CCOC(=O)C1(C(F)(F)F)N=C(C(F)(F)F)Nc2ccc(F)cc21 (stereo not drawn) was read as GASC-1 inh -10, ABCB6 inh 2 59*, PolyA inh -17 and ABCB6 inh CP1 103.
Screening Cc1cc(NC(=O)c2c(F)cccc2Cl)n(-c2nc3ccccc3[nH]2)n1 returned GASC-1 inh 11, ABCB6 inh 2 102, VLA-4 inh 3 and PolyA inh -14.
Screening O=C(c1ccccc1)N1CCC(c2nc3c(nnn3Cc3ccccc3Cl)c(=O)[nH]2)CC1 returned GASC-1 inh 22, ABCB6 inh 2 98, VLA-4 inh -14, PolyA inh -7 and ABCB6 inh CP1 102.
`CCn1cc([N+](=O)[O-])c(C(=O)N2N=C3/C(=C/c4cccs4)CCCC3C2c2cccs2)n1` (stereo not drawn) gave GASC-1 inh 2, ABCB6 inh 2 66*, VLA-4 inh -2, PolyA inh -14 and ABCB6 inh CP1 100.
Cn1c(=O)n(CCC(=O)O)c2ccccc21 was read as GASC-1 inh -10, ABCB6 inh 2 89, VLA-4 inh 19 and PolyA inh 7.
c1csc(CNCCCN2CCOCC2)c1 was read as GASC-1 inh 7, ABCB6 inh 2 102, VLA-4 inh 7 and PolyA inh -7.
Cc1nn(-c2ccc(F)cc2)c(Cl)c1/C=C(/CC(=O)O)c1nc2ccccc2s1 was read as ABCB6 inh 2 98.
For Nc1ccc(S(=O)(=O)Nc2ccc(S(N)(=O)=O)cc2)cc1 the results were GASC-1 inh 5, ABCB6 inh 2 101, VLA-4 inh -5 and PolyA inh 18.
COc1ccc(N2C(=O)CSC2c2cccc(F)c2)cc1 (stereo not drawn) was read as GASC-1 inh -6, ABCB6 inh 2 74*, VLA-4 inh -11, PolyA inh -7 and ABCB6 inh CP1 97.
For Cc1ccc(CC(=O)Nc2nnc(-c3ccc(F)cc3)o2)c(C)c1 the results were GASC-1 inh 3, ABCB6 inh 2 74*, VLA-4 inh 43, PolyA inh 5 and ABCB6 inh CP1 100.
Screening COc1ccc([C@@H]2CC=C(C(=O)O)[C@H](c3ccccc3)N2S(=O)(=O)c2ccc(C)cc2)cc1OC returned GASC-1 inh 8, ABCB6 inh 2 96 and VLA-4 inh 22.
Screening Cn1c(=O)c2c(ncn2CC(=O)N(Cc2ccccc2)c2ccccn2)n(C)c1=O returned GASC-1 inh 4, ABCB6 inh 2 71*, VLA-4 inh 5, PolyA inh 21 and ABCB6 inh CP1 98.
CCCCOc1ccc(CN(CCO)CCO)cc1[N+](=O)[O-] was read as GASC-1 inh -10, ABCB6 inh 2 105, VLA-4 inh 11 and PolyA inh 2.
Screening CC1CCN(C(=O)CCc2nnc3ccc(N4CCC5(CC4)OCCO5)nn23)CC1 returned GASC-1 inh 10, ABCB6 inh 2 100, VLA-4 inh -10, PolyA inh 5 and ABCB6 inh CP1 99.
CC(NC(=O)CN1CCc2ccccc21)c1ccccc1 (stereo not drawn) was read as GASC-1 inh -7, ABCB6 inh 2 59*, VLA-4 inh 18, PolyA inh -3 and ABCB6 inh CP1 103.
`NC(c1ccccc1)c1csc(Nc2ccc(C(F)(F)F)cn2)n1` (stereo not drawn) gave ABCB6 inh 2 71* and ABCB6 inh CP1 101.
For CC(=O)Oc1ccc(N2C(=O)C3C4C=CC(CO)(O4)C3C2=O)cc1 (stereo not drawn) the results were GASC-1 inh -4, ABCB6 inh 2 214, VLA-4 inh -7 and PolyA inh 7.
O=C(N/N=C/c1cccn1-c1ccccc1)c1ccncc1 was read as ABCB6 inh 2 102, VLA-4 inh 4 and PolyA inh 0.
Screening CCN(CC)S(=O)(=O)c1ccc(C)c(NC(=O)CN2C(=O)NC3(CCCC3)C2=O)c1 returned GASC-1 inh 10, ABCB6 inh 2 74*, VLA-4 inh -2, PolyA inh -3 and ABCB6 inh CP1 96.
For COc1ccc(Cl)cc1NC(=O)CCCC(=O)c1ccccc1 the results were GASC-1 inh 3, ABCB6 inh 2 61*, VLA-4 inh 1, PolyA inh -11 and ABCB6 inh CP1 99.
`CC(C)Oc1ccc(S(=O)(=O)N2CCOCC2)cc1NC(=O)C1=COCCO1` gave GASC-1 inh 3, ABCB6 inh 2 92, VLA-4 inh -9 and PolyA inh 26.
`CC(C(=O)NC(=O)NC1CCCCC1)N1CCN(C(c2ccccc2)c2ccccc2)CC1` (stereo not drawn) gave GASC-1 inh 2, ABCB6 inh 2 73*, VLA-4 inh 3, PolyA inh 9 and ABCB6 inh CP1 100.
Screening Cc1ccc(CC2CC(=O)N(CCc3ccc4c(c3)OCO4)C2=O)cc1 (stereo not drawn) returned GASC-1 inh -3, ABCB6 inh 2 74*, VLA-4 inh 5, PolyA inh -2 and ABCB6 inh CP1 98.
Screening COc1cc(NC(=O)COC(=O)CCCC2=NS(=O)(=O)c3ccccc3N2)cc(OC)c1 returned GASC-1 inh 4, ABCB6 inh 2 97, VLA-4 inh 12, PolyA inh 5 and ABCB6 inh CP1 100.
Screening O=S(=O)(NCC1CCCO1)c1cc(Cl)ccc1Br (stereo not drawn) returned GASC-1 inh 2, ABCB6 inh 2 24*, VLA-4 inh 13, PolyA inh -1 and ABCB6 inh CP1 100.
COc1ccc(C(=O)OCCc2cc3ccccc3c(=O)o2)cc1 was read as GASC-1 inh 4, ABCB6 inh 2 97 and VLA-4 inh -11.
For Cc1ccc(S(=O)(=O)Nc2cccc3c2O[C@H](CN(C)Cc2ccc(-c4ccccc4)cc2)[C@@H](C)CN([C@H](C)CO)C3=O)cc1 the results were GASC-1 inh -17, ABCB6 inh 2 104 and VLA-4 inh -8.
`CSc1ccc(-c2cccc3nncn23)cc1` gave ABCB6 inh 2 65* and ABCB6 inh CP1 98.
For CC(=O)Nc1ccc(OC(=O)c2c(-c3ccccc3Cl)noc2C)cc1 the results were GASC-1 inh 2, ABCB6 inh 2 70*, VLA-4 inh -5, PolyA inh -9 and ABCB6 inh CP1 99.
For Cc1ccc(CN(C)C(=O)c2ccccc2Oc2ccccc2)o1 the results were GASC-1 inh -2, ABCB6 inh 2 67*, VLA-4 inh 9, PolyA inh -9 and ABCB6 inh CP1 98.
`CC(C)c1cc(NCCOCCO)n2c(nc3ccccc32)c1C#N` gave GASC-1 inh 7, ABCB6 inh 2 73*, VLA-4 inh -7, PolyA inh 13 and ABCB6 inh CP1 99.
`O=C(NCc1cccs1)c1nc2c(nnn2Cc2ccccc2Cl)c(=O)[nH]1` gave GASC-1 inh 10, ABCB6 inh 2 70*, VLA-4 inh 4, PolyA inh 11 and ABCB6 inh CP1 97.
For O=C(O)c1ccc2nnn(O)c2c1 the results were GASC-1 inh -2, ABCB6 inh 2 93, VLA-4 inh 1 and PolyA inh 0.
